{
  "source": "PubChem BioAssay (NCI)",
  "note": "Compounds without any hit were thinned out: in the full panel of roughly 79,000, 15% have a hit. Values without a mark were called inactive. Calls of active or inactive are those of the source. No stated cut-off is given here; in the data, active means growth inhibition above about 70%; inactive means the rest.",
  "data": [
    {"assay": "NCI Yeast Anticancer Drug Screen. Data for the cln2 rad14 strain (AID 165);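 further: 0% = growth equal to vehicle treated cultures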", "settings": "S. cerevisiae cln2 rad14 strain, at 50.0 µM (retest, dose inferred, filed as 5.0), hits give high values", "how_it_was_run": "(§1)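 Strain: cln2 rad14 yeast, altered in cell cycle control and DNA damage repair. Read-out: growth inhibition vs vehicle.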", "values": [
      {"molecule": "c1ccc(-c2cc(C3CO3)c3ccccc3n2)cc1", "note": "(stereo unspecified)", "growth inhibition": "28%"},
      {"molecule": "S=C1C(=Nc2ccccc2)N(c2ccccc2)/C(=N\\c2ccccn2)N1c1ccccc1", "growth inhibition": "97% (active)"},
      {"molecule": "CCC(OC(C)=O)C1CC(C(C)C)CCC1C", "note": "(stereo unspecified)", "growth inhibition": "73% (active)"},
      {"molecule": "CC(C)=CCc1c2c(c(O)c3c(=O)c(-c4ccc(O)c(O)c4)coc13)C=CC(C)(C)O2", "growth inhibition": "92% (active)"},
      {"molecule": "O=C(NC(N1CCN(c2cc3c(cc2F)c(=O)c(C(=O)O)cn3C2CC2)CC1)(C(F)(F)F)C(F)(F)F)c1ccccc1", "growth inhibition": "20%"},
      {"molecule": "Fc1cc(F)c(F)c(S)c1F", "growth inhibition": "83% (active)"},
      {"molecule": "COc1ccc2cc3c4cc5c(cc4cc[n+]3cc2c1OC)OCO5", "growth inhibition": "94% (active)"},
      {"molecule": "CCCCCCCCNCCCCCCCC", "growth inhibition": "100% (active)"},
      {"molecule": "Nc1cc(Cl)ccc1Nc1ccccc1", "growth inhibition": "95% (active)"},
      {"molecule": "O=C(/C(=C/c1ccc(O)cc1)c1ccccc1)c1ccccc1", "growth inhibition": "97% (active)"},
      {"molecule": "O=Cc1ccccc1C=O", "growth inhibition": "74% (active)"},
      {"molecule": "C1=CCN([B-](c2ccccc2)[C+]2CCCCC2)C=C1", "growth inhibition": "18%"},
      {"molecule": "CC/C(=C(\\c1ccccc1)c1ccc(OCC[N+](C)(C)C)cc1)c1ccccc1", "growth inhibition": "21%"},
      {"molecule": "O=S(=O)(c1cccc(C(F)(F)F)c1)N1c2ccccc2-n2cccc2C1c1cccnc1", "note": "(stereo unspecified)", "growth inhibition": "96% (active)"},
      {"molecule": "Nc1ccc2c(c1)C(=O)c1c(F)cccc1-2", "growth inhibition": "-41%"},
      {"molecule": "CN(C)/C(=N/C(=S)Nc1ccccc1)SCc1ccccc1", "growth inhibition": "44%"},
      {"molecule": "CCN(CC)C(=S)N/N=C(\\C)c1ccccc1O", "growth inhibition": "95% (active)"},
      {"molecule": "CC(C)OC(=O)NNc1cc(Cl)ccc1Cl", "growth inhibition": "21%"},
      {"molecule": "CC(C)CCC[C@@H](C)[C@H]1CC[C@H]2[C@@H]3CC[C@H]4C[C@H](N)CC[C@]4(C)[C@H]3CC[C@]12C", "growth inhibition": "-3%"},
      {"molecule": "O=C1c2ccccc2-c2ccc(N=Cc3ccccc3)cc21", "growth inhibition": "9%"}
    ]},
    {"assay": "NCI Yeast Anticancer Drug Screen. Data for the cln2 rad14 strain (AID 165);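 further: 0% = growth equal to vehicle treated cultures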", "settings": "S. cerevisiae cln2 rad14 strain, at 50.0 µM, hits give high values", "how_it_was_run": "as §1", "values": [
      {"molecule": "COc1ccc2nc3cccc([N+](=O)[O-])c3c(NCCNCCN(C)C)c2c1", "growth inhibition": "77.7% (active)"},
      {"molecule": "Cc1cccc(/C=N/NC(=S)NC2CCCCC2)n1", "growth inhibition": "40.6%"},
      {"molecule": "COC(=O)C(=O)c1c(-c2ccc(Cl)c(Cl)c2)[nH]c2[nH]n(-c3ccccc3)c(=O)c2c1=O", "growth inhibition": "87.5% (active)"},
      {"molecule": "c1ccc([P+](CCN2Cc3ccccc3C2)(c2ccccc2)c2ccccc2)cc1", "growth inhibition": "76% (active)"},
      {"molecule": "Cc1cc(C)c2[s+]snc2c1", "growth inhibition": "33.1%"},
      {"molecule": "CC(C)(Br)C(=O)/C=C/c1ccccc1", "growth inhibition": "97.2% (active)"},
      {"molecule": "Cc1ccc(S(=O)(=O)NC(=O)C2C(=O)CC3(CCCCC3)CC2=O)cc1", "growth inhibition": "-8.9%"},
      {"molecule": "NC(=S)N1N=C2c3ccccc3CC[C@H]2[C@@H]1c1ccc(Cl)cc1", "growth inhibition": "84.7% (active)"},
      {"molecule": "O=[N+]([O-])/C=C/c1cc2ccc3ccccc3c2[nH]1", "growth inhibition": "97.2% (active)"},
      {"molecule": "O=C1C(=C2CCCC2)CCC1CN1CCCCC1", "note": "(stereo unspecified)", "growth inhibition": "43.5%"},
      {"molecule": "OC(CC(O)(C(F)(F)F)C(F)(F)F)c1ccc(C(O)CC(O)(C(F)(F)F)C(F)(F)F)cc1", "note": "(stereo unspecified)", "growth inhibition": "99.2% (active)"},
      {"molecule": "COc1cc2c(cc1OC)[C@@H](Nc1ccc(C#N)cc1)C1COC(=O)[C@@H]1C2c1cc(OC)c(O)c(OC)c1", "note": "(stereo partly specified)", "growth inhibition": "82% (active)"},
      {"molecule": "O=c1cccccc1[O-].O=c1cccccc1[O-].O=c1cccccc1[O-].[Eu+3]", "growth inhibition": "86.7% (active)"},
      {"molecule": "O=C1c2ccccc2C(=O)c2sc(Nc3ccccc3Cl)nc21", "growth inhibition": "91.3% (active)"},
      {"molecule": "NC(CCCCCCCCCCCCC(N)C(=O)c1ccccc1)C(=O)c1ccccc1", "note": "(stereo unspecified)", "growth inhibition": "-32.3%"},
      {"molecule": "CC1=C(C)C(=O)C2=C(OCCO2)C1=O", "growth inhibition": "3.35%"},
      {"molecule": "c1ccc(-c2cc(C3CO3)c3ccccc3n2)cc1", "note": "(stereo unspecified)", "growth inhibition": "66.5%"},
      {"molecule": "S=C1C(=Nc2ccccc2)N(c2ccccc2)/C(=N\\c2ccccn2)N1c1ccccc1", "growth inhibition": "97.4% (active)"},
      {"molecule": "CCC(OC(C)=O)C1CC(C(C)C)CCC1C", "note": "(stereo unspecified)", "growth inhibition": "72.2% (active)"},
      {"molecule": "CC(C)=CCc1c2c(c(O)c3c(=O)c(-c4ccc(O)c(O)c4)coc13)C=CC(C)(C)O2", "growth inhibition": "83.5% (active)"},
      {"molecule": "O=C(NC(N1CCN(c2cc3c(cc2F)c(=O)c(C(=O)O)cn3C2CC2)CC1)(C(F)(F)F)C(F)(F)F)c1ccccc1", "growth inhibition": "33.9%"},
      {"molecule": "Fc1cc(F)c(F)c(S)c1F", "growth inhibition": "79.5% (active)"},
      {"molecule": "COc1ccc2cc3c4cc5c(cc4cc[n+]3cc2c1OC)OCO5", "growth inhibition": "89.2% (active)"},
      {"molecule": "CCCCCCCCNCCCCCCCC", "growth inhibition": "99.1% (active)"},
      {"molecule": "Nc1cc(Cl)ccc1Nc1ccccc1", "growth inhibition": "61.1%"},
      {"molecule": "O=C(/C(=C/c1ccc(O)cc1)c1ccccc1)c1ccccc1", "growth inhibition": "92.5% (active)"}
    ]}
  ]
}
